In one experiment the test system is Staphylococcus aureus. The settings on record: Concentration 20 uM; ASSAY_TEST Inhibition of Bacterial Growth; detection method Absorption (OD600); MEDIA CAMHB; plate type 384well; NBS; CORNING #3640; time 18 hr.
A further experiment relates to Escherichia coli. Particulars: Concentration 20 uM; ASSAY_TEST Inhibition of Bacterial Growth; detection method Absorption (OD600); MEDIA CAMHB; plate type 384well; NBS; CORNING #3640; time 18 hr.

Structures are written as SMILES. Potency and affinity values are given separately.

With `CN(CCOc1ccc(CC2SC(=O)NC2=O)cc1)c1ccccn1.O=C(O)/C=C\C(=O)O` (stereo not drawn) [ROSIGLITAZONE MALEATE], the Inhibition with Staphylococcus aureus was found to be 5.02%; in the experiment with Escherichia coli it was 0.27%.

In the case of `CC(C)NCC(O)c1ccc(NS(C)(=O)=O)cc1.Cl` (stereo not drawn) [SOTALOL HYDROCHLORIDE], the results for the Inhibition in the experiment with Staphylococcus aureus and in the experiment on Escherichia coli were -25.28% and 5.97%, respectively.

With `N#Cc1ccc(C(c2ccc(C#N)cc2)n2cncn2)cc1` [LETROZOLE], the Inhibition in the experiment on Staphylococcus aureus is 12.65%; in the experiment on Escherichia coli it was -0.32%.

Take `CC(=O)OCC(=O)[C@@]1(O)CC[C@H]2[C@@H]3CCC4=CC(=O)C=C[C@]4(C)[C@H]3[C@@H](O)C[C@@]21C` [PREDNISOLONE ACETATE]: the Inhibition is given as 11.59% in the experiment on Staphylococcus aureus and 1.81% in the experiment with Escherichia coli.

Take `O=C1[C@H](CC[C@H](O)c2ccc(F)cc2)[C@@H](c2ccc(O)cc2)N1c1ccc(F)cc1` [EZETIMIBE]: the Inhibition is given as 5.57% in the experiment with Staphylococcus aureus and -0.7% with Escherichia coli.

As for `CCCCC(=O)N(Cc1ccc(-c2ccccc2-c2nnn[nH]2)cc1)[C@H](C(=O)O)C(C)C`, the values for the Inhibition in the experiment with Staphylococcus aureus and in the experiment on Escherichia coli were 14.82% and 3.3%, respectively.

For `CC#C[C@]1(O)CC[C@H]2[C@@H]3CCC4=CC(=O)CCC4=C3[C@@H](c3ccc(N(C)C)cc3)C[C@@]21C` [MIFEPRISTONE], the figures for the Inhibition with Staphylococcus aureus and in the experiment on Escherichia coli were 11.2% and -7.81%, respectively.

As for `COc1cc(N)c(Cl)cc1C(=O)N[C@@H]1CCN(CCCOc2ccc(F)cc2)C[C@@H]1OC.O` [(R,S)-CISAPRIDE MONOHYDRATE], the Inhibition in the experiment with Staphylococcus aureus was 10.08%; with Escherichia coli it was 2.71%.

`CN[C@@H]1[C@H](O)[C@H](NC)[C@H]2O[C@@]3(O)C(=O)C[C@@H](C)O[C@H]3O[C@@H]2[C@H]1O.Cl.Cl.Cl.O.O.O`: the values for the Inhibition in the experiment on Staphylococcus aureus and with Escherichia coli were 11.03% and 29.97%, respectively.

The Inhibition is the change of the read-out against control, counted positive when it falls.

The values are drawn from ChEMBL document CHEMBL4513141, “CO-ADD screening of NIH (USA) - Clinical Collection” (2021).
